The whole screen tested about 360,000 compounds, of which about 2,400 (0.67%) were called active.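 How the source made its calls: active means inhibition above about 55% (limit read from the data); inconclusive means no clear call, values can overlap the other calls; inactive means the rest.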 This excerpt belongs to a sample that is enriched for actives.
Experiment: LAMP-1 surface exposure blockers, TALL-104 cells – cell-based, flow cytometry, MLPCN library, primary screen (AID 651702)
Settings: TALL-104 LAMP-1 surface exposure, at 10 µM, hits give high values, cells stimulated with thapsigargin and PMA

Row | SMILES | inhibition
1 | NC(=O)CCCC1=NS(=O)(=O)c2ccccc2N1 | -3.9% (inactive)
2 | CSCC(NS(=O)(=O)c1ccc(C)cc1)C(=O)O (stereo unspecified) | 1.8% (inactive)
3 | Cc1ccc(C2(c3ccc(C)cc3)NC(=O)N(Cc3c(C)noc3C)C2=O)cc1 | 4.4% (inactive)
4 | COc1ccc(-c2c(-c3ccc(OC)cc3O)nc(C)nc2C(F)(F)F)cc1 | 27.6% (inactive)
5 | Cc1cc2nc3n(c2cc1C)CC1CC(C(=O)NCCC(C)C)N(C)C31 (stereo unspecified) | -4.6% (inactive)
6 | COc1ccc2c(c1)c(=Cc1ccc(N(C)C)cc1)c1cc(-c3ccccc3)[n+](C)n12 | 95.4% (active)
7 | Cc1c(NC(=O)c2cc(-c3ccc(Cl)s3)nc3ccccc23)c(=O)n(-c2ccccc2)n1C | 8.8% (inactive)
8 | CCN1C(=O)[C@H]2[C@@H](c3ccc(-c4ccc(OC)cc4)cc3)N[C@@](Cc3ccccc3)(C(=O)OC)[C@H]2C1=O | -2.6% (inactive)
9 | O=C(CSc1nnc(-c2ccoc2)o1)N1CCOCC1 | -6.6% (inactive)
10 | CN1C(C(=O)NCC2CC2)CC2Cn3c(nc4ccccc43)C21 (stereo unspecified) | -1.8% (inactive)
11 | Cn1c(SCc2nc3ccccc3s2)nnc1-c1ccc2c(c1)OCO2 | -6.5% (inactive)
12 | Cc1c(Cl)cccc1NC(=O)CCC(=O)N/N=C/c1ccco1 | 4.7% (inactive)
13 | O=C(NCc1ccccc1)C(c1cccnc1)N(C(=O)c1csnn1)c1ccc(F)cc1 (stereo unspecified) | 12.4% (inactive)
14 | CC(C)N1C(=O)c2ccccc2NC(=O)C1C(=O)NCc1cccs1 (stereo unspecified) | 16.2% (inactive)
15 | Brc1ccc2c(c1)[C@H]1OCC[C@H]1[C@@H](c1cccs1)N2 | 1% (inactive)
16 | CCC(=O)Nc1c(C)n[nH]c1C | -0.1% (inactive)
17 | Cc1ccc(N(CC(=O)Nc2cc(C)cc(C)c2)S(=O)(=O)c2cccc3nonc23)cc1 | 2.1% (inactive)
18 | Cc1ccc2[nH]cc(CCNC(=O)C3CCCCC3)c2c1 | -2.8% (inactive)
19 | CC1C(=O)Nc2ccccc2N1C(=O)c1ccc(F)cc1F (stereo unspecified) | -3.6% (inactive)
20 | C[C@H](CO)N1C[C@H](C)[C@@H](CN(C)Cc2ccc3c(c2)OCO3)OCc2cnnn2CCCC1=O | 2.5% (inactive)
21 | CC(=O)c1c(C)[nH]c(C(=O)COC(=O)c2cccc(S(=O)(=O)N(C)c3ccccc3)c2)c1C | 75.4% (active)
22 | CCOc1ccc(NC(=O)CN(C)C(=O)CCSc2ccc(F)cc2)cc1OCC | 14.3% (inactive)
23 | CCOc1ccc(OCCSc2nc3ccccc3n2CC(=O)O)cc1 | -4.7% (inactive)
24 | CCC(C)CN1C(=O)CN(S(C)(=O)=O)CC1(C)C(=O)Nc1ccc2c(c1)OCCO2 (stereo unspecified) | -2% (inactive)
25 | Brc1ccccc1C1Nc2cccc3cccc(c23)N1 | 72.2% (active)
26 | CN(C(=O)c1cccc(NC(=O)Cc2ccc(NC(=O)C3CCCN(C(=O)C4CCCC4)C3)cc2)c1)C1CCC1 (stereo unspecified) | -0.4% (inactive)

Row | SMILES | inhibition
27 | C=CCn1c(SCC(=O)/C(C#N)=C(\C)N)nc2sc(C)c(C)c2c1=O | -1.8% (inactive)
28 | Cc1nnc(SCC(=O)N2c3ccccc3C(C)(c3ccc(Cl)cc3)CC2(C)C)s1 (stereo unspecified) | -0.3% (inactive)
29 | O=S(=O)(NC1CC1)c1ccc(F)c(F)c1 | -10.9% (inactive)
30 | O=C(NCCc1c[nH]c2ccccc12)C1CCN(Cc2ccc(Br)cc2)CC1 | 77% (active)
31 | Cc1nc2c(C(=O)NCc3ccc4c(c3)OCO4)c[nH]n2c(=O)c1Cc1ccccc1F | -2.7% (inactive)
32 | COc1ccc(Oc2cn[nH]c2-c2ccc(OC)cc2O)cc1 | 60.1% (active)
33 | COc1ccc(CC(N)c2csc(NC(=O)Cc3ccccc3)n2)cc1 (stereo unspecified) | -2.9% (inactive)
34 | COc1cc2c(cc1OC)C(c1ccccc1Br)NC(=O)C2 (stereo unspecified) | 1.4% (inactive)
35 | COc1ccccc1CNC(=O)c1cc(-c2cc(Cl)ccc2C)n[nH]1 | 2.8% (inactive)
36 | COc1ccc(C2CC(c3cccs3)=NN2C(=O)COC(=O)c2cc3ccccc3cc2O)cc1OC (stereo unspecified) | -2.9% (inactive)
37 | CC(=O)N1CCc2cc(S(=O)(=O)Nc3ccccc3N3CCN(C)CC3)ccc21 | 3.6% (inactive)
38 | CCN1/C(=C\c2ccc3ccccc3[n+]2CC)Sc2cc(C)ccc21 | 63.6% (active)
39 | COc1cc(OC)c2c(-c3cccc(-c4cccc(N)c4)c3)cc(=O)oc2c1 | 4.4% (inactive)
40 | CC(=O)Nc1ccc(-c2csc(NC(=O)Nc3ccccc3)n2)cc1 | 104% (active)
41 | COc1ccc(-c2cc(C(=O)N(C)Cc3ccccc3)c3ccccc3n2)cc1 | 74.5% (active)
42 | C=CCn1c(CCNC(=O)c2ccccc2F)nnc1SCC(=O)Nc1ccc(OC)cc1 | -1.4% (inactive)
43 | COc1ccc(S(=O)(=O)N(C)C)cc1NC(=O)COC(=O)c1n[nH]c2ccccc12 | -22.7% (inactive)
44 | CCc1sc(C(=O)N2CCN(CC(=O)Nc3cccc(F)c3)CC2)cc1C | -5.4% (inactive)
45 | CC(=O)C[C@@H](O)CC(=O)[C@H]1OC(=O)CCCCCCc2ccccc21 | 58.1% (active)
46 | CC(=O)c1c(C)[nH]c(C(=O)OCC(=O)Nc2c(C)cccc2C)c1C | 2.6% (inactive)
47 | O=C(NCc1ccc(F)cc1)C(c1ccccc1)N(C(=O)c1csnn1)C1CC1 (stereo unspecified) | -3.2% (inactive)
48 | Nc1nnc(SCC(=O)OCc2ccc(Cl)c(Cl)c2)s1 | -1.6% (inactive)
49 | CCCCCn1nnnc1C1c2ccccc2C(=O)N1Cc1ccco1 (stereo unspecified) | -4% (inactive)
50 | CC(C)CC(=O)Nc1cc(C(F)(F)F)ccc1N1CCOCC1 | -2.5% (inactive)
51 | CCNC(=O)COC(=O)CCNC(=O)c1cccc(C)c1 | -0.6% (inactive)
52 | CSCCC(NC(=O)COc1ccccc1)C(=O)N1CCN(c2cccc(C(F)(F)F)c2)CC1 (stereo unspecified) | 1.5% (inactive)

Row | SMILES | inhibition
53 | COc1ccc(C2C(C(C)=O)=C(O)C(=O)N2CCc2c[nH]c3ccccc23)cc1 (stereo unspecified) | 0.4% (inactive)
54 | NS(=O)(=O)c1cc(Cl)c(Cl)c(S(N)(=O)=O)c1 | 0.8% (inactive)
55 | CN1CCN(C2=NCCO2)CC1 | -6.4% (inactive)
56 | COc1ccc2cc(-c3[nH]ncc3CNCCn3nc(C)cc3C)ccc2c1 | 18.3% (inactive)
57 | C=CCn1c(SCC(=O)Nc2ccc(NC(C)=O)cc2)nc2sc(C)c(C)c2c1=O | -3.1% (inactive)
58 | COc1ccccc1CCNC(=O)c1c(C)nn(CC(C)C)c1Cl | -1.6% (inactive)
59 | Cc1ccccc1CN1C[C@@H]2C[C@@H](c3cn(C)nc3-c3ccccc3)N3CCC[C@@]23C1=O | 82.4% (active)
60 | Cc1ccc(C)c(NC(=O)CCC(=O)N/N=C2/CC(=O)CC(C)(C)C2)c1 | 3.3% (inactive)
61 | CCCN(CC1CC1)C(=S)NC(=O)c1ccccc1Br | -2.1% (inactive)
62 | CC1CCN(c2ccc([N+](=O)[O-])cc2C(N)=O)CC1 | 60.4% (active)
63 | COc1ccccc1C1=CC(=O)CCC1 | 47.3% (inactive)
64 | Cc1cccc(C)c1NC(=O)COC(=O)c1ccccc1O | -9.6% (inactive)
65 | CCN1C(=O)[C@H]2[C@@H](c3ccc(-c4ccc(F)cc4)cc3)N[C@@](Cc3ccccc3)(C(=O)OC)[C@H]2C1=O | 97.9% (active)
66 | Cc1cccc(N(CC(=O)Nc2ccc(-c3nc4ccc(C)cc4s3)cc2)S(C)(=O)=O)c1 | 68% (active)
67 | O=C(NC1=CC(=O)c2ccccc2C1=O)c1ccccc1 | 108% (active)
68 | CC(C)c1ccccc1OCC(O)CN(CC(O)COc1cccc2ccccc12)C(C)C (stereo unspecified) | 73.4% (active)
69 | COc1ccc(OC)c(NC(=O)CN(Cc2ccc(Cl)cc2)S(C)(=O)=O)c1 | 6.3% (inactive)
70 | O=C(O)c1cc(S(=O)(=O)N(Cc2ccccc2)c2ccccc2)ccc1Cl | -1% (inactive)
71 | CCOC(=O)CCCNC(=O)CN1C(=O)NC(CCc2ccccc2)C1=O (stereo unspecified) | -0.3% (inactive)
72 | CCn1c(O)c2ccc(C(=O)N=NC(=O)c3cccnc3)cc2c1O | -0.4% (inactive)
73 | CCCCCCCCN1C(=O)[C@H](CC(=O)NCc2cccc3ccccc23)C[C@@]2(C(=O)OC)CCCCC=C12 | 5.4% (inactive)
74 | CC1CCC(CN2CCN=C2N(C)C)CC1 (stereo unspecified) | 8.2% (inactive)
75 | O=C(COc1ccc(Cl)cc1)N1CCN(c2cccc(C(F)(F)F)c2)CC1 | 58.7% (active)
76 | CN1C(=O)/C(=C\c2ccc(-c3ccccc3)o2)SC1=S | 66.7% (active)

Source: PubChem BioAssay AID651702 (NMMLSC, 2012)
